{"source": "ChEMBL document CHEMBL3988442", "about": "“University of Dundee, Small-Polar-MMV Screening Library” (2021)", "data": [{"molecular_target": "T1, Aspartate--tRNA(Asp/Asn) ligase (Mycobacterium tuberculosis (strain ATCC 25618 / H37Rv)) (UniProt P9WFW3)", "T1 sequence (whole entry)": "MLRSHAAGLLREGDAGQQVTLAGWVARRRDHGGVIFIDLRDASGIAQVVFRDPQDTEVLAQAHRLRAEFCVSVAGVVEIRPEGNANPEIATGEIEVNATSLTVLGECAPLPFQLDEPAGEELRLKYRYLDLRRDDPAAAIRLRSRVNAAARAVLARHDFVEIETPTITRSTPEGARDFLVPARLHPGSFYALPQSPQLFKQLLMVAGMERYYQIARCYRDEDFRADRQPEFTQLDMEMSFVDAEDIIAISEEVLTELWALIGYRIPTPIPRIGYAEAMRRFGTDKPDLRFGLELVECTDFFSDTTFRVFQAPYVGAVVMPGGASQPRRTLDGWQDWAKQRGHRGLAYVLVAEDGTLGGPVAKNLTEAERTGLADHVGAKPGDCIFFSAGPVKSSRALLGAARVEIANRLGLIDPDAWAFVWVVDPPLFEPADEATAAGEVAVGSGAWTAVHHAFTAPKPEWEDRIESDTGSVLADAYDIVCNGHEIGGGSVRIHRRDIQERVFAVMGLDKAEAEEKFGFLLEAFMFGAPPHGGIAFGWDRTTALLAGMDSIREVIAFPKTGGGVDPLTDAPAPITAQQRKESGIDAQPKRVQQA", "assay": "Assay for Asp RNA synthetase-1 from Mycobacterium tuberculosis", "type": "functional", "design": "scale not given: in the data most compounds retested in dose-response had high values", "details": "30 µM", "units": {"Percent Effect": "%"}, "values": [{"smiles": "COCCCC1CCCN(C(=O)CCc2cc(O)no2)C1", "note": "(stereo not given)", "Percent Effect": -7.41}, {"smiles": "CCOc1ccc(NC(=O)CN2CCN(c3nccn3C)CC2)cc1", "Percent Effect": -3.86}, {"smiles": "O=C(c1cc(F)ccc1F)C1CCN(C(=O)c2cccnc2O)CC1", "Percent Effect": -2.36}, {"smiles": "CC(=O)N1CCN(C(=O)CCOc2ccc(C(C)C)cc2)CC1", "Percent Effect": -2.21}, {"smiles": "Cc1cnn(CC2CCCN2C(=O)c2cc3c(F)cccc3[nH]2)c1", "note": "(stereo not given)", "Percent Effect": 4.86}, {"smiles": "CN1CCc2c(C#N)c(NCc3ccco3)n3cnnc3c2C1", "Percent Effect": 6.08}, {"smiles": "CN(C)C(=O)COC1COC2(CCN(S(C)(=O)=O)CC2)C1", "note": "(stereo not given)", "Percent Effect": -4.11}, {"smiles": "Cc1nnc2n1CCN(C(=O)c1cc(Cl)c[nH]1)C2", "Percent Effect": -0.345}, {"smiles": "Cc1nccn1CC1CCCN1S(=O)(=O)Cc1ccon1", "note": "(stereo not given)", "Percent Effect": -2.34}, {"smiles": "CCOCC1CN(C(=O)c2cccn2C)Cc2cnn(CC3CC3)c21", "note": "(stereo not given)", "Percent Effect": 5.55}, {"smiles": "CN(Cc1ccco1)[C@@H]1CN(Cc2ccco2)[C@@H]2CCCO[C@H]12", "Percent Effect": -1.66}, {"smiles": "COc1cccc(S(=O)(=O)N2CCC(O)(CN(C)C)C2)c1", "note": "(stereo not given)", "Percent Effect": -0.221}, {"smiles": "c1cnn(CC2CN(Cc3noc(C4CC4)n3)CCO2)c1", "note": "(stereo not given)", "Percent Effect": 0.485}, {"smiles": "CC(NC(=O)CSCC(=O)Nc1ccccc1)c1ccccc1", "note": "(stereo not given)", "Percent Effect": 3.01}, {"smiles": "Cc1cnc2n(c1=O)CC(C(=O)Nc1cccc3cccnc13)CS2", "note": "(stereo not given)", "Percent Effect": 16.3}, {"smiles": "COc1cc(NC(=O)Cn2ccc3sc(C)cc3c2=O)cc(OC)c1", "Percent Effect": -2.26}, {"smiles": "CCc1ccc(OCC(O)CN2CCN(S(C)(=O)=O)CC2)cc1", "note": "(stereo not given)", "Percent Effect": -0.577}, {"smiles": "CC(=O)N1CCC(c2cc(C(F)(F)F)n3ccnc3n2)CC1", "Percent Effect": 6.9}, {"smiles": "O=C(N1CCOCC1)[C@@]12CCO[C@@H]1CCN(Cc1ccccc1F)C2", "Percent Effect": -6.79}, {"smiles": "CCNC(=O)[C@@H]1C[C@H](NC(=O)c2ccccc2C#N)CN1CCCSC", "Percent Effect": -0.866}]}]}
